# Shown are actives, neighbours in structure and some others; about 3.3% of the full set was active somewhere.
# H9c2 protect – modulators protecting cardiomyocytes from myocardial damage. H9c2 cardiomyocytes, H2O2 injury protection, ATPLite, 2 h. protection from H2O2 cell death, % at 20 µM. 360,000 compounds, 0.63% hits;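 active = compounds giving at least 50% protection of heart cells from peroxide-induced death in the single-dose screen, raw or plate-pattern-corrected value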;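 note: 0% = DMSO wells with peroxide and 100% = DMSO wells without peroxide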
# Calb FLC – C. albicans growth modulation with fluconazole; growth inhibition, % (test concentration not listed); 300,000 compounds, 0.57% hits; C. albicans CaCi-2 (fluconazole-resistant clinical isolate) + fluconazole, Alamar Blue growth, 48 h;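 active = growth inhibition above about 58% in most replicates, limit read from the data, passing the limit was not always enough; inconclusive = exactly half the replicates above a set limit; inactive = most replicates below a set limit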;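 note: all wells also contain fluconazole at 8 µg/ml as a sub-toxic cotreatment; 0% = median of DMSO wells and 100% = median of geldanamycin control wells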
# Cl transport mod – KCC2 (human) Cl- transport modulation | Q9H2X9 | KCC2 cells, thallium flux FluoZin-2 fluorescence | B-score of Tl+ flux slope (higher = more flux/activation; lower = inhibition) at 10 µM | 190,000 compounds, 2.2% hits;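 active = thallium flux slope and its plate-corrected score both differing from the plate sample mean at a set confidence after two filtering rounds, in either direction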;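 note: slope of fluorescence scaled to starting intensity during 10 to 20 s after thallium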
# PHOSPHO1 inh – blocks human PHOSPHO1 phosphatase activity. Q8TCT1. recombinant PHOSPHO1, absorbance phosphatase assay. inhibition, % at 13.3 µM. 290,000 compounds, 1.1% hits. AID 1565; in the data active = inhibition above about 60%
# Efflux pump mplx – blocks antifungal efflux pumps in multiplex yeast assay | S. cerevisiae Candida pump triplex, Nile Red efflux | 330,000 compounds, 0.44% hits | inhibition, % at 10 µM | AID 485275;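 active = plate passing quality check with inhibition over a set limit, or well fluorescence over plate mean plus 4 SD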;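 note: Nile Red retained in pooled yeast measured as flow cytometry median fluorescence; 0% = buffer negative control and 100% = Enniatin B positive control; higher means more Nile Red kept so more efflux inhibition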
# Yeast cmpd fluor – flagged as fluorescent in efflux inhibitor counter-screen. 1,700 compounds, 4% hits. AID 588517. shares compounds with Efflux pump mplx. S. cerevisiae AD/pABC3, compound fluorescence, flow cytometry. fluorescence ratio to DMSO, % at 10 µM;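 active = fluorescence ratio to DMSO above its plate's cutoff, the plate mean ratio plus 5 SD, cut at about 210% in these data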;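 note: unstained yeast with no Nile Red so the signal is compound autofluorescence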
# Mdr1 pump inh – blocks the Candida albicans Mdr1 efflux pump in yeast. 1,700 compounds, 1% hits. S. cerevisiae AD/CaMDR1, Nile Red efflux, flow cytometry. shares compounds with Efflux pump mplx. inhibition, % at 10 µM; in the data active = inhibition above about 26%;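 note: 0% = DMSO vehicle and 100% = reference inhibitor; higher means more Nile Red retained so more efflux inhibition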
# CaCdr2 efflux inh – inhibitors of Candida albicans Cdr2 efflux pump. shares compounds with Efflux pump mplx. Nile Red retention ratio vs DMSO, % at 10 µM. 1,700 compounds, 4% hits. AID 588520. S. cerevisiae AD/CaCDR2, Nile Red retention, flow cytometry; in the data active = Nile Red retention ratio vs DMSO above about 190%;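 note: higher ratio means more blocking of Cdr2 efflux of the dye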
# Cdr1 pump inh – inhibitors of Candida albicans Cdr1 efflux pump; shares compounds with Efflux pump mplx; S. cerevisiae AD/CaCDR1, Nile Red efflux, flow cytometry; inhibition, % at 10 µM; 1,700 compounds, 1% hits; AID 588522;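 active = inhibition above the screen-wide mean plus twice its standard deviation, cut at about 32% in these data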
# An asterisk follows results filed as active; i = inactive; ? = inconclusive; nt = no result given; + = active, no number.
SMILES,H9c2 protect,Calb FLC,Cl transport mod,PHOSPHO1 inh,Efflux pump mplx,Yeast cmpd fluor,Mdr1 pump inh,CaCdr2 efflux inh,Cdr1 pump inh
COC(=O)c1ccc(N/C(=N/S(=O)(=O)c2ccccc2)c2ccccc2)cc1,-4,-15,-1.1,14,0,nt,nt,nt,nt
CCCN(C(=O)Cn1nc(C)c([N+](=O)[O-])c1C)c1c(N)n(Cc2ccccc2)c(=O)[nH]c1=O,7,2,nt,nt,0,nt,nt,nt,nt
CCCCC(=O)NC(Nc1sc2c(c1C(N)=O)CCCC2)(C(=O)OCC)C(F)(F)F (centres undefined),3,2,-0.31,-1,0,nt,nt,nt,nt
O=C(CSc1nnc(Cc2cccs2)n1-c1ccccc1)Nc1ccc2c(c1)OCCO2,4,-1,0.7,11,0,126,2,112,1
COc1ccccc1N1CCN(CC(=O)Nc2ccc(-n3cnnn3)cc2)CC1,-7,4,1.1,18,0.9*,95,0,103,0
Cc1ccc(C(C(=O)NC2CCCC2)N(Cc2ccco2)C(=O)CCC(=O)Nc2cc(C)on2)cc1 (centres undefined),6,-13,-0.042,-2,0,87,0,95,0
Cc1cc(C)cc(NC(=O)c2ccc(NC(=O)c3ccco3)cc2)c1,22,4,nt,18,0,105,0,91,0
CCCCn1c(N)c(N(CCOC)C(=O)CCNC(=O)c2ccc(Br)cc2)c(=O)[nH]c1=O,-2,-7,nt,nt,0,nt,nt,nt,nt
COC(=O)CCN(C(=O)c1ccc([N+](=O)[O-])cc1)c1ccccn1,6,8,0.37,22,1,nt,nt,nt,nt
COc1ccc(NC(=O)CN(C)C(=O)c2ccc(-c3ccccc3Cl)o2)cc1,-2,-2,nt,nt,0,nt,nt,nt,nt
O[C@@H]1CN(CC2CCCCC2)[C@@H](c2ccc(Cl)cc2)C[C@H]1n1cc(-c2ccc(F)cc2)nn1,-11,nt,nt,nt,nt,nt,nt,nt,nt
CC(=O)Nc1ccc(S(=O)(=O)N2CCN=C2SCc2ccc(F)cc2)cc1,-6,7,nt,3,1.4*,89,0,91,0
CCOc1ccc(/C=C/C(=O)OC(C)C(=O)NC2CCCCC2C)cc1OC (centres undefined),5,-10,nt,nt,0,nt,nt,nt,nt
N#C/C(=C/c1ccc(-c2ccc(S(N)(=O)=O)cc2)o1)C(=O)Nc1ccccc1,23,-2,1.7,-9,9.7*,98,0,91,0
O=C(NNC(=S)Nc1ccc(F)cc1)C1[C@H]2CCCC[C@@H]12 (some centres undefined),1,6,1.6,56,0,nt,nt,nt,nt
COc1cc2sc(-c3ccccc3OC)c(-c3ccc(OCCN4CCOCC4)cc3)c2cc1OC,10,nt,nt,nt,1,109,0,104,0
Cc1ccc(S(=O)(=O)Nc2ccsc2C#N)cc1,1,29,nt,nt,0,nt,nt,nt,nt
O=C(COC(=O)c1cccc(Cl)c1)NCCN1C(=O)CSC1=O,-2,-3,0.075,53,0,96,0,90,0
CCn1ncc(/C=C/C(=O)c2ccccc2)c1C,-10,-20,0.19,-2,11*,106,0,91,0
COc1cc2c(=O)n(Cc3ccco3)c(=O)n(CC(=O)c3cccc(Br)c3)c2cc1OC,nt,10,0.53,32,1.0*,87,0,105,0
COC(=O)c1cc(OC)nc2c1c(=O)n(C)c(=O)n2C,5,2,-0.022,16,9.6*,98,0,96,0
CN(Cc1ccccc1)C(=O)COC(=O)CNS(=O)(=O)c1ccc2ccccc2c1,-9,1,nt,nt,75*,97,0,101,0
CSCCC(NC(=O)c1ccccc1Cl)C(=O)N1CCN(C(c2ccccc2)c2ccccc2)CC1 (centres undefined),-2,1,nt,-4,0.5*,96,0,109,0
O=C(c1cc2nc(-c3cccs3)cc(C(F)(F)F)n2n1)N1CCCc2ccccc21,-17,1,-0.57,18,0.7*,90,0,83,0
O=C(O)CCCN1C(=O)/C(=C/c2ccc(-c3nc4ccccc4s3)o2)SC1=S,-28,?,nt,69*,1,220*,0,+,0
SMILES,H9c2 protect,Calb FLC,Cl transport mod,PHOSPHO1 inh,Efflux pump mplx,Yeast cmpd fluor,Mdr1 pump inh,CaCdr2 efflux inh,Cdr1 pump inh
COc1ccc(-c2cnc3c(NC(C)=O)cc(-c4cccc(NS(C)(=O)=O)c4)cn23)cc1OC,47,nt,nt,nt,nt,nt,nt,nt,nt
O=C(CN1CCN(C(=O)CNC(=O)c2ccc3c(c2)OCO3)CC1)Nc1ccc(F)cc1,6,nt,nt,nt,0,nt,nt,nt,nt
CC1CCCN(CCCNS(=O)(=O)c2ccc3c(c2)CCN3C(=O)C2CC2)C1 (centres undefined),-4,8,nt,28,1.4*,115,0,110,0
COc1cccc(C(=O)COc2ccc3c(C)c(Cc4ccccc4)c(=O)oc3c2)c1,4,9,1.4,8,7.5*,103,0,96,0
CC(NC(=O)C(=O)N1CCOCC1)C(c1cccs1)N1CCN(c2ccccc2)CC1 (centres undefined),3,23,nt,26,0,nt,nt,nt,nt
O=C(C1CCCO1)N1CCN(C(=S)Nc2ccc(F)cc2)CC1 (centres undefined),-2,5,0.37,-9,2.5*,107,0,108,0
COc1ccc(C(=O)NC2CCCc3c2cnn3-c2ccccc2F)o1 (centres undefined),0,-5,nt,7,-1,95,0,107,0
Cc1csc(NC(=O)c2ccc(Cl)cc2[N+](=O)[O-])n1,-4,4,0.33,9,0,nt,nt,nt,nt
CCCCCC1C/C(=N\O)C=C(C)C1C(=O)OC (centres undefined),0,0,nt,20,1.5*,99,0,103,0
Cc1sc2ncnc(SCC(=O)NC(C)C(C)C)c2c1C (centres undefined),-6,1,1.7,-20,0.8*,109,0,112,0
COc1cc(/C=C2\C(=O)NN(c3ccc(C)cc3)C2=O)cc([N+](=O)[O-])c1O,-2,-36,-2.6,34,0,nt,nt,nt,nt
O=C(Cn1c2ccc(F)cc2c2nc3n(c(=O)c21)CCS3)Nc1ccccc1F,nt,4,nt,-4,0.4*,480*,1,120,1
CCn1c(=S)sc2c(=O)n(CC(=O)Nc3cc(OC)ccc3OC)c(C)nc21,2,0,nt,16,0,nt,nt,nt,nt
CC(C)(C)CN1CCN(Cc2c[nH]c3ccccc23)CC1CCO (centres undefined),2,0,nt,nt,0,nt,nt,nt,nt
COc1ccc(CNC(=O)C(c2ccco2)N(Cc2cccs2)C(=O)Cc2cccs2)cc1 (centres undefined),35,-3,0.61,7,0,nt,nt,nt,nt
CCCCn1c(N)c(N(CCOC)C(=O)CSCc2ccc(C)cc2)c(=O)[nH]c1=O,-1,0,nt,nt,0,nt,nt,nt,nt
CSc1ccccc1OC1CCN(Cc2ccccc2)CC1,-4,-20,-2.3,-23,5.8*,102,0,101,0
CC(O)[C@H]1CNCCN1CCc1cccc(F)c1 (some centres undefined),1,-4,nt,nt,0,nt,nt,nt,nt

# Screening results as filed in PubChem.
